Measured values reported in PubChem BioAssay AID1159580 (chemical genetic matrix, 2015).
Hit rate of the full screen: of about 5,500 compounds, about 2,000 (36%) were called active. Another 18% or so got no clear call; they are omitted. The list shows a part of the results. Values without a mark were called inactive. No stated cut-off is given here; in the data, active means normalized growth mostly below about 0.91 (no sharp cut-off); inconclusive means no clear call, values can overlap the other calls; inactive means mostly above about 0.92.

Experiment: chemical genetic growth profiling, strain panel (AID 1159580);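 further: tested at 20 µM; growth read once vehicle control cultures reached saturation at 30 °C; 1 = growth at the plate median or of vehicle wells; lower values mean less growth of the strain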
Conditions: growth OD

Q: With `COC(=O)[C@]1(C)CCC[C@]2(C)c3ccc(C(C)C)cc3C(=O)CC12` (stereo partly drawn) as the compound, how does the normalized growth (S. cerevisiae deletion strains, locus YJL187C, strain SWE1, hits give low values) read?
A: The normalized growth was 0.956.

Q: What about the normalized growth (S. cerevisiae deletion strains, locus YJR043C, strain POL32, hits give low values) of the same compound?
A: Its normalized growth is 1.03.

Q: What about the normalized growth (S. cerevisiae deletion strains, locus YJR075W, strain HOC1, hits give low values) of the same compound?
A: The normalized growth was 0.914.

Q: And the normalized growth (S. cerevisiae deletion strains, locus YKL009W, strain mrt4, hits give low values)?
A: Its normalized growth is 0.942.

Q: And the normalized growth (S. cerevisiae deletion strains, locus YKL068W, hits give low values)?
A: The normalized growth was 0.984.

Q: And the normalized growth (S. cerevisiae deletion strains, locus YKL160W, strain elf1, hits give low values)?
A: Its normalized growth is 0.983.

Q: And the normalized growth (S. cerevisiae deletion strains, locus YKL190W, strain CNB1, hits give low values)?
A: The normalized growth was 0.967.

Q: What about the normalized growth (S. cerevisiae deletion strains, locus YKR001C, strain vps1, hits give low values) of the same compound?
A: The normalized growth was 1.01.

Q: And the normalized growth (S. cerevisiae deletion strains, locus YKR026C, strain gcn3, hits give low values)?
A: Its normalized growth is 0.975.

Q: What about the normalized growth (S. cerevisiae deletion strains, locus YKR091W, strain srl3, hits give low values) of the same compound?
A: The normalized growth was 0.96.

Q: What about the normalized growth (S. cerevisiae deletion strains, locus YLL001W, strain dnm1, hits give low values) of the same compound?
A: Its normalized growth is 0.986.

Q: And the normalized growth (S. cerevisiae deletion strains, locus YLL026W, hits give low values)?
A: The normalized growth was 0.964.

Q: And the normalized growth (S. cerevisiae deletion strains, locus YLL041C, strain sdh2, hits give low values)?
A: The normalized growth was 0.958.

Q: And the normalized growth (S. cerevisiae deletion strains, locus YLR027C, strain aat2, hits give low values)?
A: Its normalized growth is 0.956.

Q: What about the normalized growth (S. cerevisiae deletion strains, locus YLR039C, strain RIC1, hits give low values) of the same compound?
A: Its normalized growth is 0.978.

Q: And the normalized growth (S. cerevisiae deletion strains, locus YLR058C, strain SHM2, hits give low values)?
A: The normalized growth was 0.986.

Q: And the normalized growth (S. cerevisiae deletion strains, locus YLR102C, strain apc9, hits give low values)?
A: The normalized growth was 1.01.

Q: And the normalized growth (S. cerevisiae deletion strains, locus YLR221C, strain rsa3, hits give low values)?
A: The normalized growth was 1.

Q: What about the normalized growth (S. cerevisiae deletion strains, locus YLR258W, strain gsy2, hits give low values) of the same compound?
A: The normalized growth was 0.973.

Q: What about the normalized growth (S. cerevisiae deletion strains, locus YLR262C, strain YPT6 (second series), hits give low values) of the same compound?
A: The normalized growth was 0.897.

Q: What about the normalized growth (S. cerevisiae deletion strains, locus YLR262C, strain YPT6, hits give low values) of the same compound?
A: The normalized growth was 0.925.

Q: And the normalized growth (S. cerevisiae deletion strains, locus YLR268W, strain sec22, hits give low values)?
A: The normalized growth was 0.955.

Q: What about the normalized growth (S. cerevisiae deletion strains, locus YLR320W, strain mms22, hits give low values) of the same compound?
A: The normalized growth was 0.991.

Q: What about the normalized growth (S. cerevisiae deletion strains, locus YLR330W, strain CHS5, hits give low values) of the same compound?
A: The normalized growth was 0.997.

Q: And the normalized growth (S. cerevisiae deletion strains, locus YLR342W, strain FKS1 (second series), hits give low values)?
A: The normalized growth was 0.937.

Q: And the normalized growth (S. cerevisiae deletion strains, locus YLR342W, strain FKS1, hits give low values)?
A: Its normalized growth is 0.958.

Q: And the normalized growth (S. cerevisiae deletion strains, locus YLR357W, strain rsc2, hits give low values)?
A: The normalized growth was 0.989.

Q: And the normalized growth (S. cerevisiae deletion strains, locus YLR370C, strain arc18, hits give low values)?
A: Its normalized growth is 0.949.

Q: What about the normalized growth (S. cerevisiae deletion strains, locus YLR371W, strain rom2, hits give low values) of the same compound?
A: The normalized growth was 1.01.

Q: And the normalized growth (S. cerevisiae deletion strains, locus YLR384C, strain iki3, hits give low values)?
A: Its normalized growth is 0.96.

Q: And the normalized growth (S. cerevisiae deletion strains, locus YLR418C, strain cdc73, hits give low values)?
A: Its normalized growth is 0.865.

Q: What about the normalized growth (S. cerevisiae deletion strains, locus YML016C, strain PPZ1, hits give low values) of the same compound?
A: Its normalized growth is 0.979.

Q: What about the normalized growth (S. cerevisiae deletion strains, locus YML032C, strain rad52, hits give low values) of the same compound?
A: The normalized growth was 1.03.

Q: What about the normalized growth (S. cerevisiae deletion strains, locus YML120C, strain ndi1, hits give low values) of the same compound?
A: The normalized growth was 0.965.

Q: What about the normalized growth (S. cerevisiae deletion strains, locus YML124C, strain tub3, hits give low values) of the same compound?
A: Its normalized growth is 0.991.

Q: And the normalized growth (S. cerevisiae deletion strains, locus YMR058W, strain fet3, hits give low values)?
A: Its normalized growth is 0.969.

Q: And the normalized growth (S. cerevisiae deletion strains, locus YMR078C, strain ctf18, hits give low values)?
A: The normalized growth was 1.

Q: And the normalized growth (S. cerevisiae deletion strains, locus YMR125W, strain sto1, hits give low values)?
A: The normalized growth was 0.964.

Q: And the normalized growth (S. cerevisiae deletion strains, locus YMR129W, hits give low values)?
A: The normalized growth was 0.956.

Q: What about the normalized growth (S. cerevisiae deletion strains, locus YMR205C, strain PFK2, hits give low values) of the same compound?
A: The normalized growth was 0.934.

Q: What about the normalized growth (S. cerevisiae deletion strains, locus YMR223W, strain ubp8, hits give low values) of the same compound?
A: Its normalized growth is 1.02.

Q: What about the normalized growth (S. cerevisiae deletion strains, locus YMR231W, strain pep5, hits give low values) of the same compound?
A: The normalized growth was 0.974.

Q: What about the normalized growth (S. cerevisiae deletion strains, locus YMR263W, strain SAP30, hits give low values) of the same compound?
A: The normalized growth was 0.961.

Q: And the normalized growth (S. cerevisiae deletion strains, locus YMR307W, strain GAS1, hits give low values)?
A: The normalized growth was 0.953.

Q: And the normalized growth (S. cerevisiae deletion strains, locus YNL067W, strain RPL9B, hits give low values)?
A: The normalized growth was 0.936.

Q: And the normalized growth (S. cerevisiae deletion strains, locus YNL071W, strain lat1, hits give low values)?
A: The normalized growth was 0.952.

Q: What about the normalized growth (S. cerevisiae deletion strains, locus YNL128W, strain TEP1, hits give low values) of the same compound?
A: The normalized growth was 0.964.

Q: What about the normalized growth (S. cerevisiae deletion strains, locus YNL153C, strain GIM3, hits give low values) of the same compound?
A: The normalized growth was 0.982.

Q: And the normalized growth (S. cerevisiae deletion strains, locus YNL209W, strain ssb2, hits give low values)?
A: Its normalized growth is 0.992.

Q: And the normalized growth (S. cerevisiae deletion strains, locus YNL233W, strain BNI4, hits give low values)?
A: The normalized growth was 0.971.

Q: And the normalized growth (S. cerevisiae deletion strains, locus YNL248C, strain rpa49, hits give low values)?
A: Its normalized growth is 0.962.

Q: What about the normalized growth (S. cerevisiae deletion strains, locus YNL250W, strain rad50, hits give low values) of the same compound?
A: Its normalized growth is 0.99.

Q: And the normalized growth (S. cerevisiae deletion strains, locus YNL271C, strain bni1, hits give low values)?
A: The normalized growth was 1.01.

Q: What about the normalized growth (S. cerevisiae deletion strains, locus YNL298W, strain CLA4, hits give low values) of the same compound?
A: The normalized growth was 1.01.

Q: What about the normalized growth (S. cerevisiae deletion strains, locus YNL307C, strain MCK1, hits give low values) of the same compound?
A: Its normalized growth is 0.985.

Q: And the normalized growth (S. cerevisiae deletion strains, locus YNL322C, strain KRE1 (second series), hits give low values)?
A: The normalized growth was 0.954.

Q: What about the normalized growth (S. cerevisiae deletion strains, locus YNL322C, strain KRE1, hits give low values) of the same compound?
A: The normalized growth was 0.979.

Q: What about the normalized growth (S. cerevisiae deletion strains, locus YNR049C, strain mso1, hits give low values) of the same compound?
A: The normalized growth was 0.964.

Q: What about the normalized growth (S. cerevisiae deletion strains, locus YNR052C, strain pop2, hits give low values) of the same compound?
A: Its normalized growth is 1.04.

Q: And the normalized growth (S. cerevisiae deletion strains, locus YOL006C, strain TOP1, hits give low values)?
A: The normalized growth was 0.828.

Q: What about the normalized growth (S. cerevisiae deletion strains, locus YOL012C, strain htz1) of the same compound?
A: The normalized growth was 1.22.

Q: What about the normalized growth (S. cerevisiae deletion strains, locus YOL147C, strain pex11, hits give low values) of the same compound?
A: The normalized growth was 1.

Q: What about the normalized growth (S. cerevisiae deletion strains, locus YOR001W, strain rrp6, hits give low values) of the same compound?
A: Its normalized growth is 0.987.

Q: And the normalized growth (S. cerevisiae deletion strains, locus YOR061W, strain CKA2, hits give low values)?
A: Its normalized growth is 0.977.

Q: What about the normalized growth (S. cerevisiae deletion strains, locus YOR069W, strain VPS5, hits give low values) of the same compound?
A: The normalized growth was 0.996.

Q: And the normalized growth (S. cerevisiae deletion strains, locus YOR070C, strain gyp1, hits give low values)?
A: The normalized growth was 0.988.

Q: What about the normalized growth (S. cerevisiae deletion strains, locus YOR080W, strain dia2, hits give low values) of the same compound?
A: Its normalized growth is 0.965.

Q: And the normalized growth (S. cerevisiae deletion strains, locus YOR083W, strain WHI5, hits give low values)?
A: Its normalized growth is 0.996.

Q: And the normalized growth (S. cerevisiae deletion strains, locus YOR106W, strain vam3, hits give low values)?
A: Its normalized growth is 0.965.

Q: What about the normalized growth (S. cerevisiae deletion strains, locus YOR136W, strain idh2, hits give low values) of the same compound?
A: The normalized growth was 1.02.

Q: What about the normalized growth (S. cerevisiae deletion strains, locus YOR144C, strain elg1, hits give low values) of the same compound?
A: The normalized growth was 0.998.

Q: And the normalized growth (S. cerevisiae deletion strains, locus YOR184W, strain ser1, hits give low values)?
A: Its normalized growth is 0.982.

Q: What about the normalized growth (S. cerevisiae deletion strains, locus YOR265W, strain rbl2, hits give low values) of the same compound?
A: The normalized growth was 0.969.

Q: What about the normalized growth (S. cerevisiae deletion strains, locus YOR270C, strain vph1, hits give low values) of the same compound?
A: Its normalized growth is 0.673 (active).

Q: And the normalized growth (S. cerevisiae deletion strains, locus YOR290C, strain snf2, hits give low values)?
A: The normalized growth was 0.949.

Q: And the normalized growth (S. cerevisiae deletion strains, locus YOR316C, strain cot1, hits give low values)?
A: The normalized growth was 0.998.

Q: What about the normalized growth (S. cerevisiae deletion strains, locus YPL051W, strain arl3, hits give low values) of the same compound?
A: The normalized growth was 0.984.

Q: What about the normalized growth (S. cerevisiae deletion strains, locus YPL055C, strain LGE1, hits give low values) of the same compound?
A: The normalized growth was 0.868.

Q: And the normalized growth (S. cerevisiae deletion strains, locus YPL078C, strain atp4, hits give low values)?
A: The normalized growth was 0.968.

Q: What about the normalized growth (S. cerevisiae deletion strains, locus YPL106C, strain sse1, hits give low values) of the same compound?
A: Its normalized growth is 0.989.

Q: What about the normalized growth (S. cerevisiae deletion strains, locus YPL240C, strain hsp82, hits give low values) of the same compound?
A: Its normalized growth is 0.968.

Q: And the normalized growth (S. cerevisiae deletion strains, locus YPL241C, strain CIN2, hits give low values)?
A: The normalized growth was 0.974.

Q: What about the normalized growth (S. cerevisiae deletion strains, locus YPR119W, strain clb2, hits give low values) of the same compound?
A: Its normalized growth is 0.993.

Q: What about the normalized growth (S. cerevisiae deletion strains, locus YPR141C, strain kar3, hits give low values) of the same compound?
A: Its normalized growth is 0.981.

Q: And the normalized growth (S. cerevisiae deletion strains, locus YPR163C, strain tif3, hits give low values)?
A: Its normalized growth is 1.

Q: And the normalized growth (S. cerevisiae deletion strains, locus YPR167C, strain met16, hits give low values)?
A: Its normalized growth is 0.994.

Q: What about the normalized growth (S. cerevisiae deletion strains, strain wtn01, hits give low values) of the same compound?
A: Its normalized growth is 0.978.

Q: And the normalized growth (S. cerevisiae strains, strain wild type, hits give low values)?
A: The normalized growth was 0.993.
